Bioassay records from PubChem.
BoNT-A LC inh2 = blocks Botulinum neurotoxin A light chain protease | multiplex microsphere protease substrate cleavage, flow cytometry | inhibition, % at 10 µM | 360,000 tested, 0.17% active
MazEF act = increases E. coli MazEF RNase cleavage of RNA; activation, % at 20 µM; FAM/BHQ RNA-DNA oligo cleavage fluorescence, 5 h; 350,000 tested, 0.32% active; AID 504720; P0AE70; in the data active = activation above about 50%
Target sequence (P0AE70 whole entry, looked up): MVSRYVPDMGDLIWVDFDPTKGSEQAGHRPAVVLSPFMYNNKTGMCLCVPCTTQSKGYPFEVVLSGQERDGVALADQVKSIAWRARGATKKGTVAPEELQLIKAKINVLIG
Anthrax LF prot = anthrax lethal factor protease inhibition; P15917; multiplex microsphere protease cleavage assay, LF; inhibition, % at 10 µM; 360,000 tested, 0.12% active
BoNT-F LC inh = BoNT F light chain protease inhibition. Multiplex microsphere protease cleavage assay, flow cytometry. inhibition, % at 10 µM. 360,000 tested, 0.22% active. AID 588497; in the data active = inhibition above about 35%, passing the limit was not always enough; inconclusive = no clear call, values can overlap the other calls
Vc quorum ag = induces V. cholerae light production without autoinducers | V. cholerae BH1578 lux reporter, luminescence, 6 h | activation, % at 18.7 µM | 350,000 tested, 0.16% active | AID 588436; in the data active = activation mostly above about 9.7%, no sharp cut-off; inconclusive = no clear call, values can overlap the other calls; inactive = mostly below about 3.7%
Bead autofluor = compound fluorescence in toxin protease inhibitor counterscreen | compound autofluorescence counterscreen, microsphere flow cytometry; stronger effect = higher value | 360,000 tested, 3.1% active | fluorescence intensity (test concentration not listed) | AID 624483; in the data active = fluorescence intensity above about 16000; inconclusive = no clear call, values can overlap the other calls
Of the large screens only hits and unclear results are named; the others gave an inactive call; ! = a repeat was not active. In the library only some 3.9% were active in any assay of this set; here they are far more common. Rule as the data show it, unless noted: active = inhibition above about 30%; inconclusive = no clear call, values can overlap the other calls; inactive = below that.

CCOc1ccc(/C=C2/C(=N)N3OC(C)=CC3=NC2=O)cc1OC	none
O=C1CC(N2CCC(c3nc4ccccc4o3)CC2)C(=O)N1c1cc(Cl)cc(Cl)c1 (stereo not given)	Bead autofluor 22844
Cc1cccc(OCCOC(=O)C2CCN(S(=O)(=O)c3cccs3)CC2)c1	none
Cc1cccc(/C=N/NC(=O)c2ccccc2OCc2cccc(Br)c2)n1	none
O=C(O)C1CCCN1S(=O)(=O)c1ccc2[nH]c(=O)c(=O)[nH]c2c1 (stereo not given)	Bead autofluor 25018
O=C1CC(c2ccccc2)CC2=C1CN(C1CCCCC1)CN2 (stereo not given)	Bead autofluor 23766
CCN(CC)c1nc(N)nc(NS(=O)(=O)c2ccc(Cl)cc2)n1	BoNT-A LC inh2 inconclusive, Bead autofluor 19449
N#C/C(=C(/O)c1ccc(C(=O)c2ccccc2)cc1)c1nc2ccccc2[nH]1	none
C=CCn1c(Sc2nc(C)cs2)nc2c1c(=O)[nH]c(=O)n2C	Bead autofluor 23702
Cn1c(SCCCC(=O)c2ccccc2)nnc1-c1ccncc1	BoNT-A LC inh2 inconclusive, Bead autofluor 19499
CCOc1ccc(NC(=O)CN2CCN(CC(=O)Nc3ccc(Cl)c(C(F)(F)F)c3)CC2)cc1	Bead autofluor 26476
Cc1ccc(NC(=O)CN2C(=O)CNC2=O)cc1	none
COc1ccc(N(CC(=O)NCc2ccco2)C(=O)CCC(=O)Nc2nccs2)cc1	none
CC(=O)Cc1nsc(NC(=O)c2ccc(-c3cccc(Cl)c3)o2)n1	none
CCOc1ccc(-c2cc(C(=O)N3CCN(C)CC3)c3ccccc3n2)cc1	Bead autofluor 23119
CC(=O)Oc1ccc2c(c1)Oc1cc(OC(C)=O)ccc1C21OC(=O)c2ccccc21	Bead autofluor 17180 (no result: MazEF act)
Cc1ccc(CCNC(=O)c2ccc(CS(=O)(=O)Cc3ccccc3F)o2)cc1	Bead autofluor 23305
COc1ccc(S(=O)(=O)N2CCC(Nc3ccccc3Cl)CC2)cc1	none
CC(NC(=O)c1ccccc1)c1ccc(F)cc1 (stereo not given)	none
Cc1ccc(NC(=O)c2c(C(F)(F)F)nn(C)c2SCc2ccc(Cl)cc2)cc1C	Bead autofluor 18135
CSCC[C@H](NC(=O)OCc1ccccc1)C(=O)O	Bead autofluor 22450
Cc1ccccc1-n1c(SCC(=O)N2CCN(c3ccccc3)CC2)nnc1-c1ccncc1	Bead autofluor 21220
Cc1cccc(NC(=O)C2CCN(c3nccc(C)n3)CC2)c1	BoNT-A LC inh2 inconclusive, Bead autofluor 20388
CCN(CC)S(=O)(=O)c1ccc2oc(C(=O)Nc3ccc(OC)cc3OC)c(C)c2c1	Bead autofluor 24222
ONC(=Nc1ccc(Cl)cc1)c1ccc(Cl)cc1	Bead autofluor 24126
S=C1CSc2ccccc2N1	none
CCCNC(=O)c1cccc(NC(=O)C(C)C)c1	none
C=CCn1c(-c2cccnc2Cl)nc2cc(Cl)c(Cl)cc21	none
Cc1ccnc(N2CCC(C(=O)Nc3nnc(C)s3)CC2)n1	Bead autofluor inconclusive
Cc1ccc2[nH]c3c(c2c1)CN(C(=O)CN1c2ccc(F)cc2CCC1C)CC3 (stereo not given)	BoNT-A LC inh2 inconclusive, Bead autofluor 21807
Cc1cccn2c(=O)c(C=O)c(N3CC(C)OC(C)C3)nc12 (stereo not given)	none
CCc1ccccc1NC(=O)CCc1nc(-c2cccs2)no1	none
Clc1ccc(-n2c(SCc3nc4ccccc4[nH]3)nnc2-c2ccncc2)cc1	Bead autofluor 21021
Cc1cccc2cc3c(NC(=O)C(C)(C)C)nn(CC(C)C)c3nc12	none
CCC(C)NC(=O)Nc1ccc2c(c1)N(C)C(=O)c1ccccc1S2 (stereo not given)	Bead autofluor 16200
Cc1c2c(nc3c(C(=O)NC4CCCC4)cnn13)CCCC2	Bead autofluor 16888
Cc1c(C(=O)O)oc2c1C(O)CC(C)(C)C2 (stereo not given)	Bead autofluor 16667!
Cc1cc(C)nc(N2CCC(C(=O)NCCc3ccc(Cl)cc3)CC2)n1	none
Cc1ccc(N(CC(=O)NCc2ccccc2)C(=O)CCC(=O)Nc2ccccn2)cc1	none
O=C(CCCCCN1C(=O)c2ccccc2C1=O)Nc1nccs1	Bead autofluor 21980
O=[N+]([O-])c1ccc(/C=C/c2ccc3cccc(O)c3n2)cc1	MazEF act 92
Cc1nn(CCOc2ccccc2)c(=O)n1-c1ccc(F)cc1	none
CC1(C(=O)NS(=O)(=O)Cc2cccc(Cl)c2)CCN1C(=O)C/C=C/c1ccccc1 (stereo not given)	none (no result: MazEF act)
Cc1cc(C)n(CCCN2C(=O)c3cccc4cccc(c34)C2=O)n1	none
CCc1ccccc1OCC(=O)Nc1ccc(N2CCCC2)cc1C	Bead autofluor 23739
CCOc1cccc(CNCCc2c(C)[nH]c3ccc(OC(F)(F)F)cc23)c1O	MazEF act 52
COc1ccc(N(CC(=O)NC2CCCC2)C(=O)Cn2nnc(-c3ccc(C)cc3)n2)cc1OC	Bead autofluor 16197
O=C(c1cccc(C(F)(F)F)c1)N1CCCC1	BoNT-A LC inh2 inconclusive, Bead autofluor 16789
O=C1CN=C(c2cccs2)c2c(sc3c2CCCC3)N1	none
Cc1cc(C(=O)CN(Cc2ccc(F)cc2)S(=O)(=O)c2ccc3c(c2)OCCO3)c(C)n1C	BoNT-A LC inh2 inconclusive, Bead autofluor 20608
CCC(=O)N(Cc1cc(=O)[nH]c2ccccc12)c1ccc(C)cc1C	none
O=C(c1ccccc1)c1ccc(O)c(O)c1O	none
O=C(CN1C(=O)c2ccccc2C1=O)Nc1nccs1	none
CC(=O)Oc1ccc2cc(-c3nc4ccccc4n3C)c(=O)oc2c1	none
COc1ccc(C(O)c2nc(-c3cncnc3)cs2)cc1 (stereo not given)	none (no result: MazEF act)
Cc1ccc(S(=O)(=O)NCCNC(=O)c2ccccc2)cc1	none
COc1cccc(CNC(=O)CCCSc2ccccc2)c1	none
CC(=O)Nc1ccc(S(=O)(=O)NCC2CCC(C(=O)NCCCN(C)Cc3ccccc3)CC2)cc1 (stereo not given)	none
Cc1ccc(S(=O)c2ccc(C)cc2)cc1	BoNT-A LC inh2 inconclusive, Bead autofluor 20056
Cc1cccc(/C=N/NC(=O)c2cc(Br)ccc2OCc2ccccc2)n1	MazEF act 125
CCCCCCOc1cccc(N)c1	Bead autofluor 22320
CCCCn1c(CCn2nc(C)c(Br)c2C)n[nH]c1=S	Bead autofluor 23887
CCNc1nc(NC(C)(C)C)nc(N2CCCC2)n1	none
O=c1n(S(=O)(=O)c2cccc3cccnc23)c2ccccc2n1S(=O)(=O)c1cccc2cccnc12	Bead autofluor 20693
O=C(c1cccnc1)N1CCN(S(=O)(=O)c2ccc3ccccc3c2)CC1	Bead autofluor 16645
CC(C)N(C(=O)[C@H]1CC(CC(=O)NC(C)(C)C)C(=O)N2CCc3c([nH]c4ccccc34)[C@]12C)C(C)C (stereo not given in full)	none
COC(=O)Nc1ccc(S(=O)(=O)N2CCN(C)CC2)cc1	none
COc1ccc(C(=O)Nc2ccccc2C(=O)N(Cc2ccco2)C(C(N)=O)C(C)C)cc1 (stereo not given)	Bead autofluor 22943
Cc1nnc(C)n1N	none
CCOc1nc(C)ccc1-c1noc(-c2ccco2)n1	Bead autofluor 20107
